Screening results (PubChem BioAssay)
NPC1 prom act = NPC1 promoter activation; Huh7 NPC1 promoter luciferase reporter, 24 h; Potency, µM (highest dose often 9.22 µM), inactives show at the highest dose activation, hits mostly activators; 320,000 compounds, 2.4% hits; AID 485313; further: % of control where 0% means no effect; nearly all actives have a fitted effect of over 60% in size
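Stably transfected Huh7 (NPC1 promoter→luciferase), 1500 cells/well in Opti-MEM + 10% FBS, 2 h settle, then compound 24 h at 37 °C. Luminescence after 10 min with Amplite reagent.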
ELG1 genotoxic = genotoxicity induction in ELG1-luciferase HEK293T cells. HEK293T ELG1-luciferase reporter, luminescence, 16 h. Potency, µM (highest dose often 46 µM), for inactives: at the highest dose activity change, positive = activation, hits mostly activators. AID 504466. 330,000 compounds, 1.3% hits; further: % of control where 0% means no effect; nearly all actives have a fitted effect of over 60% in size
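16 hr compound incubation (37 °C, 5% CO2) of HEK293T cells carrying luciferase-tagged ELG1; luciferase then measured by ONE-Glo luminescence after 30 min at RT.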
Rab9 prom act = activates the Rab9 promoter | Potency, µM (titrated, usually from 9.22 µM), for inactives: at the top dose activation, negative = inhibition, hits mostly activators | Huh7 Rab9 promoter-luciferase reporter, luminescence, 24 h | 320,000 compounds, 2.8% hits | AID 485297; further: % of control where 0% means no effect; nearly all actives have a fitted effect of over 60% in size
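Cell-based reporter: Huh7 stable for Rab9 promoter-driven luciferase, plated in reduced-serum medium with 10% FBS at 1500 cells/well, compound-treated 24 h at 37 °C, luminescence read after 10 min reagent.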
KinaseGlo FLuc = blocks Kinase-Glo luciferase, a counter-screen artifact; Q27757; Kinase-Glo luciferase, ATP luminescence, 8 min; Potency, µM (series often up to 38.3 µM), without a hit: at the top dose activity change, negative = inhibition, actives largely listed as inhibitors; 200,000 compounds, 0.28% hits; AID 1379; further: on the % scale 0 is the no-effect control and ±100 the full control effect; nearly all actives have a fitted effect of over 60% in size
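Kinase-Glo luciferase light output from ATP and luciferin was measured with 10 uM ATP, within the enzyme's linear range. Buffer: 50 mM imidazole pH 7.2, 50 mM KCl, 7 mM MgCl2, 0.01% Tween 20, 0.05% BSA; luminescence read after 8 min at ambient temperature.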
SMN2 splice enh = SMN2 splice variant enhancement; HEK293 SMN2-luciferase splicing reporter, luminescence, 30-36 h; Potency, µM (highest dose often 46.1 µM), without a hit: at the highest dose activity change, positive = activation, actives largely listed as activators; 210,000 compounds, 2.8% hits; further: % of control where 0% means no effect; nearly all actives have a fitted effect of over 55% in size
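HEK293 cells carry an SMN2 minigene-luciferase reporter in which exon 7 inclusion puts luciferase in frame. Cells were seeded at 2000 cells/well, attached for 10-12 hours, then exposed to compounds for 30-36 hours at 37C before ONE-Glo luminescence.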
FLuc counter = counter-screen for miR-21 project: firefly luciferase inhibitors or activators | Potency, µM (titrated, usually from 57.5 µM), without a hit: at the highest dose activity change, negative = inhibition, most hits filed as inhibitors | 360,000 compounds, 6.9% hits | purified FLuc, Km substrates, luminescence inhibition;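 further: plate controls were vehicle for no effect and reference inhibitor for full effect; nearly all actives have a fitted effect of over 55% in size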
Target sequence (P08659 whole entry, looked up): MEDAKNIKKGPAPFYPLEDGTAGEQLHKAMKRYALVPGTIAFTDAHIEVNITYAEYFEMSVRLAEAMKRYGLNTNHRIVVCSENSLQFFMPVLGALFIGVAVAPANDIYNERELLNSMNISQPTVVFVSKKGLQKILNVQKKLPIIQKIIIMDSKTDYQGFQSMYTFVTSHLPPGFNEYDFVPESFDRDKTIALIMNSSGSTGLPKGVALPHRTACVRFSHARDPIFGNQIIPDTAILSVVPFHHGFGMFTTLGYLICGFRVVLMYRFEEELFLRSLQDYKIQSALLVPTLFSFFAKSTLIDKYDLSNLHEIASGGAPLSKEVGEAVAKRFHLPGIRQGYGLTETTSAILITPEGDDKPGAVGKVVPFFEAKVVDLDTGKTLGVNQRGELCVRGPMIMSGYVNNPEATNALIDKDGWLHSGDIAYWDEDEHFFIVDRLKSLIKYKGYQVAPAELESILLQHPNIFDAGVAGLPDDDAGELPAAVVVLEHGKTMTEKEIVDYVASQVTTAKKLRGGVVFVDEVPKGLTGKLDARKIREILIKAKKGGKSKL
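Purified P. pyralis luciferase (10nM final) with 10uM D-luciferin and 10uM ATP (Km levels) in 50mM Tris acetate pH 7.5, 10mM Mg acetate, 0.01% Tween-20, 0.05% BSA; qHTS 6-point titration, ~60 µM downward; luminescence read.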
* hit, by the source's call; ? = inconclusive; / = no result given; [ ] = another dose, or the depositor's remark. Shown are actives, neighbours in structure and some others; about 7.3% of the full set was active somewhere. The call rests on the fitted dose curve; in most records, active means well fitted curve in the direction sought with a large enough effect; inconclusive means small, poorly fitted or top-dose-only effect, or another doubt; inactive means no such curve, though single readings can be large; an effect the other way counts as inactive or inconclusive. Potency means the concentration at half of the fitted maximal effect.

SMILES	NPC1 prom act	ELG1 genotoxic	Rab9 prom act	KinaseGlo FLuc	SMN2 splice enh	FLuc counter
COc1ccc(NC(=O)[C@@H](NC(=O)N2C[C@H]3C[C@@H](C2)c2cccc(=O)n2C3)C(C)C)cc1	3%	10%	-2%	/	/	-7%
Cc1cc(NC(=O)CCl)on1	-6%	7%	2%	3%	27%	-2%
CC(C)(C)c1ccc(OCCON2C(=O)CCC2=O)c(Cl)c1	-9%	?	0%	0%	-6%	15µM*
CCc1nnc(NC(=O)CSc2ccc(-c3ccco3)nn2)s1	0%	10%	0%	-4%	-26%	15µM*
O=c1[nH]c(=O)n(-c2ccc(F)cc2)c(O)c1/C=C1\C=Nc2ccccc21	1%	-1%	-4%	/	/	6%
Cc1cc(/C=C2/C(=O)NC(=O)N(Cc3ccco3)C2=O)c(C)n1-c1ccccc1	1%	6%	0%	-3%	-28%	5.4µM*
NS(=O)(=O)c1ccc(NC(=O)Nc2ccccc2)cc1	12%	0%	-3%	/	/	?
COc1ccc(C(=O)Nc2cc(Cl)ccc2C(=O)O)cc1	13%	6%	16%	/	/	15µM*
COc1ccc(C(=O)Nc2nnc(S(=O)(=O)N(CC(C)C)c3ccc(C)cc3)s2)cc1OC	/	/	/	/	/	8.5µM*
O=[N+]([O-])c1ccc(-c2[se]c3ccccc3c2I)cc1	/	/	/	-4%[39.9 µM]	/	/
COc1ccc(N2CCN(Cc3nc4ccccc4[nH]3)CC2)cc1	2%	15%	29%	/	/	2%
C1=C(c2c[nH]c3ccccc23)CCN(Cc2ccccc2)C1	-8%	-5%	-1%	/	/	3%
Cc1cc(/C=C2/C(=O)NC(=O)N(C)C2=O)c(C)n1-c1ccccc1	-1%	-1%	-3%	-6%	-4%	1.1µM*
c1ccc(C[N+]23CN4CN(CN(C4)C2)C3)cc1	/	/	/	0%[7.66 µM]	-22%[9.22 µM]	/
Cc1ccc(-c2nnc(Nc3ccc(OC(F)(F)Cl)cc3)c3ccccc23)cc1S(=O)(=O)NC(C)(C)CO	/	/	/	/	16%	5.4µM*
NS(=O)(=O)c1ccc(-c2ccc([As](=O)(O)O)cc2)cc1	/	/	/	-3%[7.66 µM]	0%[9.22 µM]	/
O=C(Nc1ccc(Cl)cc1)Nc1nccs1	-7%	3%	-1%	0%	?	11µM*
O=C1NC(=O)N(Cc2ccc(F)cc2)C(=O)/C1=C\c1ccc(N2CCCC2)cc1	-4%	11%	2%	/	/	?
O=c1[nH]c(=O)n(CC2CCCO2)c(O)c1/C=C1\C=Nc2ccccc21 (stereo not given)	1%	0%	0%	-1%	11%	17µM*
O=C1NC(=O)N(c2ccc(Br)cc2)C(=O)/C1=C/c1ccsc1	-8%	0%	0%	/	/	?
NC(=NCCc1ccc(I)cc1)SCCCc1cnc[nH]1	/	/	/	0%	-41%	/
COc1ccccc1-n1c(-c2ccccc2Br)nc2ccccc2c1=O	0%	-5%	0%	/	/	-4%
O=C1NC(=O)C(=Cc2ccc(-c3cc(Cl)ccc3[N+](=O)[O-])o2)C(=O)N1	-4%	15%	-1%	-6%	-7%	15µM*
C[C@@H]1O[C@H](OC2[C@@H](O)[C@H](O)C(O)[C@H](O)[C@H]2O)[C@@H](N)C[C@@H]1N=C(N)C(=O)O (stereo not given in full)	/	/	/	-2%[7.66 µM]	-2%[9.22 µM]	/
Cc1cn2c(=O)cc(COC(=O)c3ccccc3F)nc2s1	/	/	/	/	/	2.7µM*
SMILES	NPC1 prom act	ELG1 genotoxic	Rab9 prom act	KinaseGlo FLuc	SMN2 splice enh	FLuc counter
CN(C)C(=O)Oc1ccc(C(=O)c2ccccc2)cc1	21%	9%	21%	-1%	18%	?
CN(C)c1ccc(NC(=O)Oc2ccccc2)cc1	1%	?	11%	-9%	-2%	3µM*
S=C=Nc1cccc2ccccc12	/	/	/	/	2%	/
CC1CC(OP(O)(=S)c2ccc(N(C)C)cc2NC(=O)c2cccs2)CC(C)(C)C1 (stereo not given)	-3%	-7%	-25%	-2%	43%	11µM*
C=C[C@@H]1CN2CC[C@H]1CC2[C@H](O)c1ccnc2ccccc12 (stereo not given in full)	/	/	/	2%[7.66 µM]	-7%[9.22 µM]	/
CCOC(=O)c1sc(=NC(=O)c2ccc(C)c(C)c2)n(C)c1C	3.2µM*	12µM*	2µM*	0%	-42%	?
FC(F)(F)c1ccc(CSc2ccccn2)cc1	1%	2%	7%	/	/	15µM*
CC(=O)C(Sc1ncnc2c1nnn2-c1ccc(F)cc1)C(=O)N(C)C (stereo not given)	-3%	6%	28%	-2%	?	?
Nc1ccccc1C(=O)OCCc1ccccc1	1.1µM*	?	0.79µM*	/	14µM*	1.9µM*
CNCC[C@@H](Oc1ccc(C(F)(F)F)cc1)c1ccccc1	-7%	0%	-11%	-1%	-15%	-1%
O=C(Nc1ccc2c(c1)OCO2)c1cn(Cc2ccc(F)cc2)nn1	29%	14%	22%	-5%	17%	?
CCCCC/C=C\C/C=C\C/C=C\C/C=C\CCCC(=O)NCCCl	/	/	/	-4%[39.9 µM]	/	/
O=C1c2ccccc2C(=O)N1Cc1nc(-c2ccccc2)no1	-1%	1%	-1%	-1%	10%	?
CCCCCCOc1ccc(CN2CCN(CC)CC2)cc1	4µM*	3.7µM*	2.8µM*	0%	-29%	9.5µM*
Cc1nc2ccccc2cc1C[N+]12CN3CN(CN(C3)C1)C2	/	/	/	0%[7.66 µM]	-4%[9.22 µM]	/
Cc1ccnc(SCc2nc3ccccc3s2)n1	?	9.2µM*	3.5µM*	-3%	11µM*	6.7µM*
CCCCNC(=O)Nc1ccc(C(O)(C(=O)OC)C(F)(F)F)cc1 (stereo not given)	13%	16%	13%	/	/	?
ClC(Cl)=C(Cl)Cl	/	/	/	/	17%	/
CCOc1ccc(/C=C/C(=O)C(C(N)=O)=C2SCCS2)cc1	?	8%	?	-4%	-28%	1.7µM*
N#Cc1c(/N=C/c2ccc(O)cc2O)sc2c1C1CCN2CC1	-4%	8%	4%	1%	-14%[1.84 µM]	6µM*
O=C1NC(=S)N(Cc2ccco2)C(=O)/C1=C\c1cccs1	-4%	0%	-8%	5%	-18%	17µM*
